# Measurements published in PubChem BioAssay AID2685 (National Center for Advancing Translational Sciences (NCATS), 2010).
# Among all 320,000 compounds or so, about 2,100 (0.66%) were called active. Another 53% or so got no clear call; they are omitted. This is one part of a sample in which actives are shown more often than they occur. The call rests on the fitted dose curve; in most records, active means well fitted inhibition curve with a large enough effect in the signal ratio, with a control signal flat (not every such curve was filed as active); inconclusive means small, poorly fitted or top-dose-only effect, or effect the other way, or a change in a side signal; inactive means flat fitted curve, though single readings scatter; the % refers to the signal ratio.
# Test: qHTS Assay for Lipid Storage Modulators in Drosophila S3 Cells;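 on cell number change: cells counted by Cell Tracker Red CMTPX staining in the red channel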; on lipid storage change, negative = inhibition: on the % scale 0 is the no-effect control and ±100 the full control effect
# Settings: BODIPY lipid droplet fluorescence, 18-24 h, cells fed with added oleic acid; cell number change: measured here: cell count max response; series mostly up to 46.1 µM
# In short: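 Drosophila S3 cells loaded with oleic acid (400 uM, as added) and compounds at several concentrations; lipid droplets imaged by 488-nm laser-scanning cytometry, 500–530 nm intensity and object ratio to cell channel. Percent activity normalized to 20 uM Triacsin C.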
# Potency means the concentration at half of the fitted maximal effect.
SMILES,Potency,cell number change,"lipid storage change, negative = inhibition"
CCC(=O)Nc1ccc(NC(=O)c2ccccc2Cl)nc1,inactive,7.43%,
Nc1nonc1-n1nnc(C(=O)N/N=C/c2ccoc2)c1-c1ccccc1,inactive,11.3%,
COCCNC(=O)CN1CCC(NC(=O)c2ccco2)CC1,inactive,-1.29%,
CC1=C(C(=O)N2CCc3ccccc32)C2(CCC(C)CC2)OC1=O (stereo not drawn),inactive,-7.54%,
O=C(Nc1ccc(C2CC2(Cl)Cl)cc1)c1ccccc1Br (stereo not drawn),inactive,13.5%,
COc1ccc(C(=O)Nc2ccc(Cl)cc2C(=O)N2CCOCC2)cc1,inactive,17.2%,
O=C(Nc1ccc(S(=O)(=O)N2CCCCCC2)cc1)c1ccco1,inactive,,
COCC(=O)Nc1nc(-c2ccc(-c3ccccc3)cc2)cs1,inactive,7.77%,
COc1ccc(Cn2nnnc2CN(Cc2cc3cccc(C)c3[nH]c2=O)C2CCCC2)cc1,inactive,-3.93%,
Cc1ccc(C)c(NS(=O)(=O)c2ccc(-c3ccc(=O)[nH]n3)o2)c1,inactive,-3.63%,
CCCn1c(NC(=O)c2ccco2)nc2ccccc21,inactive,-15.8%,
COc1ccccc1CNC(=O)C(C)n1nc(C)c2c(C)n(-c3ccccc3)nc2c1=O (stereo not drawn),5.8 µM (active),-4.13%,
Cc1cccc(C)c1OCc1cc(C(=O)N2CCC(c3ccncc3)CC2)no1,inactive,-16.1%,
Cc1cc(-n2cnnn2)cc(C)c1S(=O)(=O)N(C)c1ccccc1,10.3 µM (active),1.61%,
COc1ccc(C2C(C(=O)NCc3ccccn3)c3ccccc3C(=O)N2C)cc1OC (stereo not drawn),inactive,,
O=C(CSc1ncccn1)Nc1ccccc1,inactive,17.6%,
COC(=O)C1(C(C[N+](=O)[O-])c2ccco2)C(=O)NCC1c1ccccc1 (stereo not drawn),inactive,,
O=C(CCCN1C(=O)c2ccccc2C1=O)Nc1ccc(Br)cn1,inactive,16.2%,
Cc1ccccc1-c1nc2sc3c(c2c(=O)o1)CCC3,inactive,4.59%,
COc1cccc(NC(=O)Cn2nnc(C(=O)NCCc3ccccc3)c2N)c1,20.6 µM (active),2.67%,
CCN1CCN(Cc2ccc(NC(=O)c3ccc(C)c(NC(=O)c4cccc5[nH]ccc45)c3)cc2C(F)(F)F)CC1,inactive,-3.74%,
NC(=O)c1ccc(NC(=O)C#Cc2ccccc2)cc1,inactive,,
O=S(=O)(Nc1cccc(-n2cnnn2)c1)c1ccccc1C(F)(F)F,inactive,-11%,
O=C(Nc1cccc(F)c1)NC1CCCCCCC1,14.6 µM (active),14.2%,

SMILES,Potency,cell number change,"lipid storage change, negative = inhibition"
Oc1ccc(C[C@H]2CNCCN2CC2(c3ccccc3)CC2)cc1,inactive,19.8%,
COc1ccc(C2(C(=O)Nc3ccc(C(=O)N4CCOCC4)cc3)CCOCC2)cc1,inactive,6.9%,
Cc1cccc(NC(=O)CS(=O)(=O)c2cn(C)c3ccccc23)c1,inactive,-0.98%,
CC(C)CNC(=O)C1CC(=O)OC12CCCCC2 (stereo not drawn),inactive,,
Cc1c(CCOC(=O)C23CC4(C)CC(C)(CC(C)(C4)C2)C3)sc[n+]1CC(=O)c1ccccc1,18.4 µM (active),-53.8%,
Cc1ccc(CSCC(=O)NCc2ccco2)cc1,inactive,14.7%,
CCc1cccc(NC(=O)C2CCCN(S(=O)(=O)c3ccc4[nH]c(=O)ccc4c3)C2)c1 (stereo not drawn),inactive,16%,
COCC(=O)Nc1ccc(Br)c(C)c1,,9.41%,14.1% [at 9.22 µM] (inactive)
CCOC(=O)c1cccc(NC(=O)CNC(=O)C2CCCCC2)c1,inactive,12.1%,
C=CCN(C(=O)Cn1c(C(=O)OC)cc2oc(C)cc21)c1ccccc1,inactive,-13%,
CCc1ccc(NC(=O)CCC(=O)Nc2nnc(C(F)(F)F)s2)cc1,inactive,24.4%,
S=C(Nc1ccccn1)Nc1ccccc1Cl,inactive,-6.96%,
CCOC(=O)C1=C(CN2CCN(C(=O)c3ccco3)CC2)NC(=O)NC1c1ccc(OC(C)C)cc1 (stereo not drawn),18.4 µM (active),-20.3%,
COCCn1c(SCC(=O)NCCc2ccc(OC)c(OC)c2)nc2c([nH]c3ccccc32)c1=O,inactive,5.96%,
O=C(c1ccc(NS(=O)(=O)c2cccc([N+](=O)[O-])c2)cc1)N1CCN(C(=O)c2ccco2)CC1,9.2 µM (active),1.34%,
CCC(O)CNc1nc(-n2nc(C)cc2C)nc2sc3c(c12)CCCC3 (stereo not drawn),inactive,1.08%,
CCc1ccc(Nc2cnn(C34CC5CC(CC(CC(=O)O)(C5)C3)C4)c(=O)c2Cl)cc1,inactive,8.4%,
Cn1c(=O)c2sccc2n2c(CCCC(=O)Nc3ccc(F)cc3F)nnc12,9.2 µM (active),-23.8%,
CCc1ccc(-c2cc(C)no2)cc1S(=O)(=O)N1CCCN(Cc2ccc(F)cc2)C1,inactive,2.69%,
CC(Oc1cc2oc(=O)c3c(c2cc1Cl)CCC3)C(=O)NCCCN1CCOCC1 (stereo not drawn),inactive,14.5%,
O=C(COc1cc2oc(=O)c3c(c2cc1Cl)CCCC3)N1C[C@H]2C[C@@H](C1)c1cccc(=O)n1C2,1.46 µM (active),3.88%,
Cc1cc(-n2cnnn2)cc(C)c1S(=O)(=O)NCCOc1ccccc1,inactive,-19.8%,
CC(NC(=O)c1ccccc1F)c1nnc(SCC(=O)N2CCN(c3ccccc3)CC2)n1C (stereo not drawn),0.82 µM (active),-26.5%,
CC1(C(=O)NC2CCCCCCC2)CCC(=O)N1Cc1ccco1 (stereo not drawn),inactive,2.23%,

SMILES,Potency,cell number change,"lipid storage change, negative = inhibition"
CC1=[N+]([O-])C(C)(C)CC(C)(C)c2ccccc21,25.9 µM (active),-21.9%,
Cc1c(NC(=O)C2(c3ccccc3)CCOCC2)c(=O)n(-c2ccccc2)n1C,inactive,-18.3%,
COc1cc(/C=C(/C#N)C(=O)NCc2ccccc2)cc(OC)c1OC,inactive,-27.2%,
Cc1ccc(S(=O)(=O)N2CCCOC2)cc1,20.6 µM (active),-23.3%,
O=C1C2C(c3ccccc3)CC=CC2[C@H](c2ccc(C(F)(F)F)cc2)N1Cc1ccccc1 (stereo partly drawn),18.4 µM (active),,
Cc1nn(CC(=O)Nc2ccc(N(C)C)cc2)c(C)c1[N+](=O)[O-],inactive,-14.5%,
O=C(O)C1CCCN(S(=O)(=O)c2ccc(-c3ccc(=O)[nH]n3)s2)C1 (stereo not drawn),inactive,-7.22%,
CC(C)C(C(=O)NCC1CCCO1)N(C(=O)CNS(=O)(=O)c1ccccc1)c1ccc(F)cc1 (stereo not drawn),inactive,10.5%,
Cc1cc(C)nc(NS(=O)(=O)c2ccc(NC(=O)COc3ccccc3F)cc2)n1,inactive,12.7%,
COc1cc(/C=N/NC(=O)COc2ccc(-n3cnnn3)cc2)ccc1OCC(N)=O,inactive,7.43%,
Cc1ccc(S(=O)(=O)C2(C(=O)N3CCN(c4ccccc4F)CC3)CC2)cc1,0.731 µM (active),-5.26%,
O=C(c1ccncc1)N1CCN(C2CCCCC2)CC1,inactive,9.31%,
c1ccc(Cc2cc[n+](Cc3ccccn3)cc2)cc1,inactive,3.79%,
COc1ccc(-n2nnc3c(=O)n(CC(=O)N4CCCCC4)cnc32)cc1,inactive,,
CN(C)CCCN(C(=O)COc1ccccc1)c1nc2ccc(F)cc2s1,inactive,-15.9%,
CC(=O)OCCc1c(C)nc2nc[nH]n2c1=O,29.1 µM (active),-16.2%,
COc1ccc(N(C)S(=O)(=O)c2cccc(C(=O)Nc3nnc(C)s3)c2)cc1,inactive,-20.6%,
O=C(NCCCN1CCOCC1)C1(c2ccccc2)CCCC1,inactive,-15.4%,
Cc1c(C(=O)N2CCCCCC2)c(S(=O)(=O)Nc2cccc(F)c2)c(C)n1C,inactive,,
CC1CCN(c2ccc(NC(=O)c3cccnc3)cc2)CC1,20.6 µM (active),-20.1%,
CC(C)C[C@H](NC(=O)NCc1ccc(Cl)cc1)C(=O)O,6.51 µM (active),-1.47%,
COc1ccc(-c2nc(CN3CCC(C(=O)NCC4CCCO4)CC3)c(C)o2)cc1OC (stereo not drawn),inactive,,
O=C(c1ccc(OC2CCN(CCc3ccccc3)CC2)cc1)N1CCCC(CO)C1 (stereo not drawn),inactive,4.02%,
Cc1cc(C)cc(OCC(=O)OCC(=O)NC2CCCCCCC2)c1,inactive,-3.74%,

SMILES,Potency,cell number change,"lipid storage change, negative = inhibition"
COc1ccc(C(=O)N/N=C(\C)CC(=O)Nc2ccc3c(c2)OCCO3)c(OC)c1,inactive,14.3%,
O=C(CN1CCC(C(=O)c2ccc(F)cc2)CC1)Nc1ccc(F)cc1,inactive,-11.2%,
COc1ccc(/C=N/Nc2nnc(-c3ncc[nH]3)c3ccccc23)cc1,inactive,-1.94%,
COc1ccc(-c2cc(C)no2)cc1S(=O)(=O)N(C)c1ccc(C)cc1,inactive,-26.4%,
COc1ccc(S(=O)(=O)Nc2c(NC3CCCCC3)c3ccccc3oc2=O)cc1Cl,inactive,-20.1%,
CC(C)Cn1c(/C=N/Nc2nc3ccccc3[nH]2)nc2ccccc21,inactive,-7.46%,
CN1C(=O)/C(=C/c2ccccc2Cl)Sc2ccc(C(=O)NCc3cccnc3)cc21,inactive,-7.77%,
Cc1ccc(S(=O)(=O)NC(C)c2ccccc2)cc1[N+](=O)[O-] (stereo not drawn),inactive,-16.5%,
CC(=O)c1nn(-c2ccc(Cl)cc2)c(=O)[nH]c1=O,inactive,,
CCOc1c(Br)cc(CNc2ccc(N3CCOCC3)cc2)cc1OC,inactive,-20.8%,
O=C(NCc1cccc(Cl)c1)C1CCC(=O)N(CCN2CCOCC2)C1 (stereo not drawn),inactive,19%,
COc1cccc(NC(=O)CCc2nnc3ccc(N4CCN(c5cccc(OC)c5)CC4)nn23)c1,9.2 µM (active),-24.5%,
O=[N+]([O-])c1cc([N+](=O)[O-])c(N2CCCCCC2)cc1NCCO,inactive,-19.4%,
COc1cccc(N2C(=NC(=O)CCc3ccccc3)SC3CS(=O)(=O)CC32)c1 (stereo not drawn),inactive,-7.96%,
O=C(O)c1ccc(COc2ccc(Cl)cc2)o1,25.9 µM (active),-10.6%,
O=C(NC(=S)Nc1ccc(S(=O)(=O)Nc2nccs2)cc1)c1ccccc1F,inactive,13%,
O=C(Cn1cnc2c(cnn2-c2ccccc2)c1=O)Nc1ccc(S(=O)(=O)N2CCOCC2)cc1,inactive,-0.435%,
COc1ccccc1C(=O)Nc1cccc(N(C)S(C)(=O)=O)c1,inactive,-2.55%,
CC(=O)N1CCOc2ccc(S(=O)(=O)N3CCC(C(=O)NCc4ccc(C)cc4)CC3)cc21,inactive,17.2%,
Cc1cccc(NC(=O)C2CCCN2C(=O)Oc2ccccc2)c1 (stereo not drawn),inactive,-1.72%,
OC(COc1ccc(C2C=CCC2)cc1)CN1CCCCC1 (stereo not drawn),0.731 µM (active),1.19%,
CS(=O)(=NS(=O)(=O)c1ccc(Cl)cc1)c1ccccc1 (stereo not drawn),inactive,5.26%,
